Compound activity (PubChem)
Hits are enriched below; roughly 1.5% of the tested compounds scored in any of these assays.
TLR9-MyD88 block: inhibitors of TLR9-MyD88 association in cells, primary screen, cell-based, CHO, BLA complementation, fluorescence; Toll-like receptor 9 (Homo sapiens) + Myeloid differentiation primary response protein …; CCF4 FRET ratio; inhibition, % at 4.98 µM; 340,000 tested, 0.21% active;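 active means inhibition above the mean over all tested compounds plus 3 SD, cut at about 21% in these data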;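 further: 0% = DMSO only wells and 100% = clavulanate BLA inhibitor control wells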
TLR4-MyD88 BLA: inhibitors of TLR4-MyD88 association in cells, primary screen, cell-based, HeLa CL3-4, BLA complementation, FRET ratio | HeLa CL3-4 TLR4/MyD88 BLA complementation | inhibition, % at 8.4 µM | 200,000 tested, 0.18% active | AID 861, 2007; in the data active means inhibition above about 25%;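 further: 0% = vehicle and 100% = reference inhibitor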
Myeloid diff 2: induction of myeloid progenitor differentiation, primary screen, cell-based, flow cytometry, MLPCN library; ER-HoxA9 myeloid progenitors, lysozyme-GFP differentiation; calls only at 10 µM; 360,000 tested, 1% active; AID 624256, 2012;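 active means normalized GFP-positive differentiation at or above the plate's own cutoff, the solvent-only control mean plus 3 SD; inconclusive means no clear call, values can overlap the other calls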;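 further: cells exposed to compound for four days before flow analysis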
NOD2-RIPK2 inh: NOD2-RIPK2 binding disruptors in cells, primary screen, fluorescence, CHO cells, BLA complementation; CCF4 ratio; 360,000 tested, 0.38% active; inhibition, % at 4.98 µM; Receptor-interacting serine/threonine-protein kinase 2 (Homo sapiens), O43353; in the data active means inhibition above about 21%;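 further: 0% = vehicle only and 100% = reference blocker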
Target sequence (O43353 whole entry, looked up): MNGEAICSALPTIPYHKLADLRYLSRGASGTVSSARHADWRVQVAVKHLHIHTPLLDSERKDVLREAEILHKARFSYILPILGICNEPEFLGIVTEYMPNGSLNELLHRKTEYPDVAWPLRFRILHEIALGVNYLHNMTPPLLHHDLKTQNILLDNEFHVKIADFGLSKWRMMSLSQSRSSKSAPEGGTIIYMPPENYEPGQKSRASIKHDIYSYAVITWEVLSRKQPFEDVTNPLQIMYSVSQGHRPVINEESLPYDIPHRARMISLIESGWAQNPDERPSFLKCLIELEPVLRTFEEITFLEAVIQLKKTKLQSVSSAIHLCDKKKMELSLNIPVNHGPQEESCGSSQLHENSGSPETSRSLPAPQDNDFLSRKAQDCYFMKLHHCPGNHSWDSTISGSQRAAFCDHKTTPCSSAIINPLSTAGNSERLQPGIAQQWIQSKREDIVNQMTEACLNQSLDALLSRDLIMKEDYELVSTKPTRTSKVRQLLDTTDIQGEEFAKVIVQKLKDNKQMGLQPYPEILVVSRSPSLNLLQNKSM
* = called active by the depositor; i = inactive; ? = inconclusive; / = no result shown; + = active, no number.

SMILES	TLR9-MyD88 block	TLR4-MyD88 BLA	Myeloid diff 2	NOD2-RIPK2 inh
CCCCCn1c(=O)c(C(=O)Nc2cc(C)ccn2)c(O)c2ccccc21	-12	/	+	3
NC(N)=N/N=C/c1ccc(N2CCOCC2)cc1	0	-6	+	-8
O=C(N/N=C/c1c(O)n(Cc2ccc(F)cc2)c(=O)[nH]c1=O)c1ccccc1	4	/	i	-9
Clc1ccc(C(c2ccc(Cl)cc2)n2cc[n+](CC(OCc3ccc(Cl)cc3Cl)c3ccc(Cl)cc3Cl)c2)cc1 (stereo not given)	28*	/	i	21
Nc1ncnc2c1ncn2[C@@H]1O[C@H](C(=O)NCCc2ccc(F)cc2)[C@@H](O)[C@H]1O	/	/	i	-7
CSc1ccc(NC(=O)C2(C)CCN2C(=O)C2(c3ccccc3)CC2)cc1 (stereo not given)	/	/	i	1
CCC(c1nnnn1-c1ccc2c(c1)OCCO2)N1CCC2(CC1)C(=O)NCN2c1ccccc1 (stereo not given)	/	/	i	3
CCOP(=O)(NC(C)C)Oc1ccc(SC)c(C)c1 (stereo not given)	-5	/	i	-1
O=C1NC(=O)C(CCc2ccncc2)(Cc2cccc(Cl)c2Cl)C(=O)N1c1ccc(Br)cc1 (stereo not given)	-6	0	+	3
O=c1[nH]c2ccccc2n1C1CCN(C(CCc2ccccc2)c2nnnn2C2CCCCC2)CC1 (stereo not given)	/	/	i	-4
O=C(NCCN1CCC2(CC1)C(=O)NCN2c1cccc(F)c1)c1ccc2ccccc2c1	/	/	i	1
C[C@@]12CC[C@@H](c3cc4c(cc3C1)OCO4)N2c1ccccc1	/	/	i	-3
COCCNC(=O)c1c(NC(=O)c2ccc(Br)o2)n(Cc2ccccc2)c2nc3ccccc3nc12	-5	6	+	-4
CC1([N+](=O)[O-])COP(=O)(Nc2cccc(Br)c2)OC1 (stereo not given)	3	/	+	-16
COc1ccc(C(c2nnnn2C2CCCC2)N2CCC3(CC2)C(=O)NCN3c2ccccc2)cc1 (stereo not given)	/	/	i	-31
COC1C(O)C(C)OC(OC2C(Oc3cccc4c(O)c5c(=O)oc6ccc(C)c7c(=O)oc(c34)c5c67)OC(C)C(O)C2O)C1O (stereo not given)	2	/	+	-9
CC(C)OC(=O)c1c(N)n(Cc2ccco2)c2nc3ccccc3nc12	-3	-10	i	7
CCOC(=O)[C@]12Cc3cc(OC)ccc3[C@H]1N(C)C(=O)c1cc(OC)ccc12	/	/	i	-1
CC1CCC2C(C)C(=O)OC3OC4(C)CCC1C32OO4 (stereo not given)	0	/	+	-4
Cc1cc(NC(=O)COC(=O)c2c(C)nn(Cc3ccccc3)c2C)no1	7	0	i	7
CCCCc1ccc(C(=O)O)nc1	1	/	+	-11
C=CCn1cc(C=C2C(=O)NC(=O)NC2=O)c2ccccc21	6	/	+	-1
Cc1ccc(N2C(=O)NC(=O)/C(=C\C=C\c3ccco3)C2=O)cc1C	-11	-9	+	7
CC=CC(C)=CC(C)C(=O)CC(O)CC1CC(=O)NC(=O)C1 (stereo not given)	-13	/	i	11
COC(=O)C1CN(C#N)N(c2ccc(Cl)cc2)C12c1ccccc1-c1ccccc12 (stereo not given)	10	4	?	58*
SMILES	TLR9-MyD88 block	TLR4-MyD88 BLA	Myeloid diff 2	NOD2-RIPK2 inh
O=C1NCN(c2ccccc2)C12CCN(C(c1cc3ccccc3o1)c1nnnn1Cc1ccccc1)CC2 (stereo not given)	/	/	i	1
CC1c2ccccc2-n2nncc2CN1C (stereo not given)	4	/	i	-8
Cc1ccc2c(c1)Oc1ccccc1N=C2	12	/	i	-10
CCN1CC=C(c2c[nH]c3ccccc23)CC1	-3	1	+	1
CCCCCCCCc1ccc(O)cc1	-8	/	i	-7
Cc1nc(N2CCN(Cc3ccc4c(c3)OCO4)CC2)[nH]c(=O)c1C	3	/	i	6
Fc1cccc(-c2ccc3c(c2)CN(c2cccc(Cl)c2)Cc2cnnn2-3)c1	/	/	i	-17
O=C(/C=C/c1c[nH]c2ccccc12)c1c(O)n(CCc2ccccc2)c(=O)[nH]c1=O	/	/	+	-10
C[C@@H]1CN([C@H](C)CO)C(=O)c2c(c3ccccc3n2C)-c2ccccc2CO[C@H]1CN(C)Cc1ccc2c(c1)OCCN2C	4	/	i	-6
C#CC1(O)CCC2C3CCC4=C/C(=N/OCC(=O)NCC(=O)NC(C(=O)O)C(C)C)CC[C@]4(C)C3CC[C@@]21C (stereo not given in full)	-2	/	i	0
O=C1NC(=O)N(c2ccc3c(c2)OCO3)C(=O)/C1=C/c1ccc(N2CCCC2)o1	1	4	+	0
CN1CCCC1CCOC(C)(c1ccccc1)c1ccc(Cl)cc1 (stereo not given)	3	/	i	10
COC(=O)C1=C(c2cccc(OCc3ccccc3)c2)C[C@@H]2CC[C@H]1N2C(=O)NCc1ccc(OC)cc1	4	/	+	0
Cc1ccc(C(O)(C(=O)OC(C)C)C(O)c2ccc(F)cc2)cc1 (stereo not given)	/	/	i	0
CN1C(=O)/C(=C/c2ccc(Cl)s2)C(=O)NC1=S	-6	/	+	0
CCC(C)(O)C(=O)OC1C(=O)OC2CC3C(C)=CC(O)C(O)C3(C)C3C4(O)OCC23C1C(C)C4O (stereo not given)	/	/	i	-3
Cc1nn(Cc2ccccc2)c(C)c1C(=O)OCC(=O)Nc1ccccc1SCC#N	1	4	+	-4
C#C[C@]1(O)CC[C@H]2[C@@H]3CCC4=Cc5nc6nc7ccccc7n6cc5C[C@]4(C)[C@H]3CC[C@@]21C	-1	/	+	-5
CC(C)(C)c1ccc(O)c(N=Cc2c(O)ccc3ccccc23)c1	14	/	+	1
CC1CCC2[C@@H](C)C(=O)OC3O[C@]4(C)CCC1C32OO4 (stereo not given in full)	2	/	+	6
CC(=O)Nc1ccc(S(=O)(=O)N2Cc3ccccc3-n3nncc3C2)cc1	5	/	+	-14
CCCCCCCCn1sccc1=O	1	/	+	15
NC(Cc1ccc(Cl)cc1)c1csc(Nc2ncccn2)n1 (stereo not given)	/	/	+	6
COc1ccc(C(c2nnnn2-c2ccc3c(c2)OCCO3)N2CCC3(CC2)C(=O)NCN3c2ccccc2)cc1 (stereo not given)	/	/	i	-9
O=P(/C=C1\OCc2ccccc21)(Oc1ccccc1)Oc1ccccc1	/	/	i	-4
CN1/C(=C\C=C2C(=O)NC(=O)NC2=O)C(C)(C)c2ccccc21	9	-9	+	4
CC(=O)OC1CC(OC2C(O)CC(OC3C(O)CC(OC4CCC5(C)C(CCC6C5CC(O)C5(C)C(C7=CC(=O)OC7)CCC65O)C4)OC3C)OC2C)OC(C)C1OC1OC(CO)C(O)C(O)C1O (stereo not given)	1	/	+	-1
CCN(CC)C(=O)Cn1cc(/C=C2\C(=O)NC(=O)N(c3ccccc3F)C2=O)c2ccccc21	0	/	+	1
